Screens deposited in PubChem by Center for Chemical Genomics, University of Michigan.
Dicer inh = blocks human Dicer maturation of pre-miR-21; Q9UPY3; z-score at 25 µM; AID 1347074; cat-ELCCA pre-miR-21 Dicer processing, chemiluminescence; active compounds read high; actives 6% (n = 47,000); in the data active = z-score above about 3, passing the limit was not always enough;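 note: plate controls were vehicle for no effect and no enzyme for full effect; higher signal means more uncleaved substrate so more Dicer inhibition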
The depositor's hits bear a star. The sample as a whole holds a higher share of hits than the screen did.

SMILES	Dicer inh
CCCCc1nc(SCC(=O)NC2CCCCC2)n[nH]1	0.32
O=S(=O)(c1ccccc1)c1ccc(S(=O)(=O)N2CCN(C3c4ccccc4-c4ccccc43)CC2)s1	3.4*
CN1C(=O)c2cccc3c(S(=O)(=O)NCCCCCC(=O)O)ccc1c23	-1.6
Cc1cc(C)c(C#N)c(SCC(=O)n2nc(C)cc2C)n1	-0.01
COc1ccc(C2C3=C(CCCC3=O)N=C3c4ccccc4C(=O)C32)cc1 (stereo not given)	8.7*
Cc1oc(C(C)(C)C)cc1C(=O)CC#N	0.27
O=[N+]([O-])c1c(Nc2cccc(C(F)(F)F)c2)ncnc1Nc1cccc(C(F)(F)F)c1	-0.15
COc1ccc(SCCC(=O)NNS(=O)(=O)c2ccc(-c3ccccn3)s2)cc1	-1.7
C=CCN1C(=O)C(O)(CC(=O)c2ccc(OC)cc2OC)c2cc(Br)ccc21 (stereo not given)	-0.27
CSCCC(NC(=O)c1ccc(C(F)(F)F)cc1)C(=O)NN (stereo not given)	-0.55
c1ccc2c(c1)c1ccccc1c1nc(N3CCCCC3)nnc21	-1.1
Fc1ccc(C2Nc3cccc4cccc(c34)N2)cc1	-0.77
COC(=O)c1cc(NC(=O)c2ccc([N+](=O)[O-])o2)cc(C(=O)OC)c1	1.5
Cc1ccc(-c2nc(-c3cccnc3)no2)cc1C	2
CCOC(=O)c1cc2cc([N+](=O)[O-])ccc2[nH]1	1.8
COCCc1nnc2n1N=C(c1ccc(Br)cc1)CS2	-0.4
Cc1cc(C)c(C)c(C(=O)/C=C/C(=O)O)c1C	0.97
O=C(NCc1cccnc1)c1nn2c(c1Cl)NC(c1ccccc1)CC2C(F)(F)F (stereo not given)	-1.8
Cc1ccc(C(=O)N2CCN(c3ncnc4cc(-c5ccc(C(C)(C)C)cc5)sc34)CC2)cc1	0
O=c1cc(-c2ccccc2)nc2cc(-c3cccs3)[nH]n12	3.1*
COc1ccc(N2C(=O)C3C(c4ccccc4)OC4(C(=O)c5ccccc5C4=O)C3C2=O)cc1OC (stereo not given)	-0.1
Nc1nonc1-c1nc2ccccc2n1Cc1ccccc1Cl	0.88
Nc1ccc(Sc2ccc(Cl)cc2)nc1	1.1
CCOC(=O)/C=C1\CSCC(C(=O)OCC)N1 (stereo not given)	-2.3
CNc1nsc(C(=O)c2ccc(Cl)cc2)c1N	1.1
SMILES	Dicer inh
CCOc1ccc2nc(NC(=O)c3ccc([N+](=O)[O-])o3)sc2c1	1
N/C(CS(=O)(=O)Cc1ccco1)=N\OC(=O)c1ccc(Cl)cc1	4.8*
COC(=O)c1cnc(Sc2n[nH]c(-c3ccccc3)n2)c([N+](=O)[O-])c1	-0.35
O=C1C2C3c4ccccc4C(C(=O)O)(c4ccccc43)C2C(=O)N1c1ccccc1 (stereo not given)	0.12
C=CCOc1ccc(/C(O)=C2/C(=O)C(=O)N(CCOC)C23C(=O)N(C)c2ccccc23)cc1 (stereo not given)	-0.06
Cc1cc2n(n1)C(c1ccc(O)cc1)Nc1c(C)cccc1-2 (stereo not given)	4.8*
C/C(=N\OC(=O)Nc1c(C)cccc1C)c1sc2nc(C(F)(F)F)nn2c1C	-0.3
CC1(C)Cc2c(c(N3CCOCC3)nc3sc(C(=O)Nc4ccccc4)c(N)c23)CO1	2.3
CCOC(=O)c1c(NC(=O)c2ccco2)sc2c1CCCCC2	5.7*
Nc1cc(=O)n(Cc2ccccc2F)c(=O)n1-c1ccccc1C(F)(F)F	-0.93
CCOC(=O)c1ccc(NC(=S)N2CCN3C(=O)c4ccccc4C32c2ccccc2)cc1 (stereo not given)	2.9
CSc1nc(C)nc(N/C=C(\C#N)C(=O)C2CC2)n1	0.04
COc1ccc(NC(=O)c2cnn3c2NC(c2ccco2)CC3C(F)(F)F)c(OC)c1 (stereo not given)	3
Cc1cc(-c2csc(=N)n2-c2c(F)cccc2F)ccc1Cl	0.82
O=C(CCCOc1ccccc1)NC1CCSC1=O (stereo not given)	0.4
Cc1cc(O/C=C/C(=O)c2ccc(Br)cc2)ccc1Cl	0.52
O=C1CSC(c2ccc(Cl)cc2)N1CCN1CCCCC1 (stereo not given)	-0.24
COc1ccccc1OCc1nc(-c2ccc(Br)cc2)no1	0.47
Cc1cc(C)n(C(=O)C2COc3ccccc3O2)n1 (stereo not given)	-0.06
COC(=O)Cc1cc(=O)n(-c2nc3ccccc3[nH]2)[nH]1	4.6*
Cc1ccc2ccc(C(Nc3ccccn3)c3ccc(Cl)cc3)c(O)c2n1 (stereo not given)	4.8*
CC1=C(C(=O)OCC2CCCO2)C(c2ccc3c(c2)OCO3)C2=C(CC(C)(C)CC2=O)N1 (stereo not given)	1.4
O=C1c2oc3ccccc3c(=O)c2C(c2ccccc2F)N1c1nccs1 (stereo not given)	-1.4
CCOC(=O)/C(=N\OC)c1csc(NC(=O)c2nn(-c3ccccc3)nc2C)n1	-0.22
O=C(NCc1ccc2c(c1)OCO2)C(C(=O)c1ccc(F)cc1)n1ccccc1=O (stereo not given)	-1.3
SMILES	Dicer inh
C/C(=N\Nc1c(Cl)cc(Cl)cc1Cl)c1ccc(C#CC(C)(C)O)s1	3.2*
CCC(=O)OCCNc1ccc2noc3c2c1C(=O)c1ccccc1-3	-0.15
COc1ccccc1N1CCN(S(=O)(=O)c2ccccc2)CC1	0.58
CC(=O)Nc1ccc([N+](=O)[O-])cc1C#N	-0.3
CCOC(=O)c1cc(=O)c2c(O)cccc2o1	-0.64
Cc1ccc(C2Nc3ccccc3NC3=C2C(=O)CC(c2cccs2)C3)cc1 (stereo not given)	3.2*
